Legend:
Assay in all cases: DAPPL (digital affinity profiling via proximity ligation, sequencing); 10 mM Tris-HCl pH 7.5, 50 mM NaCl, 1 mM DTT, 4% glycerol, room temperature, 30 min; GST-TFs on glutathione beads, 16-mer random dsDNA library, 0.1% formaldehyde crosslink after washing; high values mean tight binding
FLI1 = target: T1, FLI1 (Homo sapiens, UniProt Q01543 1-452); details: protein: recombinant; tags: N-terminal GST; dsDNA, one strand shown
T1 sequence: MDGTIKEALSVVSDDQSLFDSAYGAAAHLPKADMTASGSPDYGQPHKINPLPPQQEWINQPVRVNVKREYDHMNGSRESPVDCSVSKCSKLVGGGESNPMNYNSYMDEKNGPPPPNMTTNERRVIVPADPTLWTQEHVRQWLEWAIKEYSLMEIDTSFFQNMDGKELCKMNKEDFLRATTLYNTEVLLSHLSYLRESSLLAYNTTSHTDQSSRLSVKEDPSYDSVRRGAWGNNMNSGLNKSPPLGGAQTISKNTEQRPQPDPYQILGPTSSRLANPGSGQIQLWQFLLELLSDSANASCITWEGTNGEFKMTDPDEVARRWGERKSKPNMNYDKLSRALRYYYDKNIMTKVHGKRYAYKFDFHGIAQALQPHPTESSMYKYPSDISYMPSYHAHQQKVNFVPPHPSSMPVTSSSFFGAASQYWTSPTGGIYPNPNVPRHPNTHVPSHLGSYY
In short: (§1)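 Binding signal is given per hexamer as its read frequency for a factor divided by its frequency in the tag-only sample. GST-fused human transcription factors were expressed in yeast, captured on glutathione beads, barcoded with DNA and pooled with that sample, then incubated with 200 nmole of a 16-mer random double-stranded DNA library in Tris/NaCl/DTT/glycerol buffer for 30 min at room temperature. The pools were then washed, crosslinked, proximity-ligated, amplified by PCR and sequenced on an Illumina NextSeq500.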

ELK1 = target: T2, ELK1 (Homo sapiens, UniProt P19419 1-428); details: protein: recombinant; tags: N-terminal GST; dsDNA, one strand shown
T2 sequence: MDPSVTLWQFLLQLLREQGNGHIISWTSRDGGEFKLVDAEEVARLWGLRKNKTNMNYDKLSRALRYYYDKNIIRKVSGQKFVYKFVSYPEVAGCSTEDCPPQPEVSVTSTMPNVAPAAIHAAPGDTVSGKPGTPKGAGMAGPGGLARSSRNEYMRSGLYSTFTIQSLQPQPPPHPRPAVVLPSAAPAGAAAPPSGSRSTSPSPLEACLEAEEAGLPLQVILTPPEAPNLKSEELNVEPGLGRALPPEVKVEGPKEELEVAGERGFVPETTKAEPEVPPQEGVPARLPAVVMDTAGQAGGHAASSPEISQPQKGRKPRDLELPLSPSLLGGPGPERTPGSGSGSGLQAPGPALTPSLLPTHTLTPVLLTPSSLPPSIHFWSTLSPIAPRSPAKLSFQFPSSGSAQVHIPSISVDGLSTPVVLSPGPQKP
In short: as §1

GABPA = target: T3, GABPA (Homo sapiens, UniProt Q06546 1-454); details: protein: recombinant; tags: N-terminal GST; dsDNA, one strand shown
T3 sequence: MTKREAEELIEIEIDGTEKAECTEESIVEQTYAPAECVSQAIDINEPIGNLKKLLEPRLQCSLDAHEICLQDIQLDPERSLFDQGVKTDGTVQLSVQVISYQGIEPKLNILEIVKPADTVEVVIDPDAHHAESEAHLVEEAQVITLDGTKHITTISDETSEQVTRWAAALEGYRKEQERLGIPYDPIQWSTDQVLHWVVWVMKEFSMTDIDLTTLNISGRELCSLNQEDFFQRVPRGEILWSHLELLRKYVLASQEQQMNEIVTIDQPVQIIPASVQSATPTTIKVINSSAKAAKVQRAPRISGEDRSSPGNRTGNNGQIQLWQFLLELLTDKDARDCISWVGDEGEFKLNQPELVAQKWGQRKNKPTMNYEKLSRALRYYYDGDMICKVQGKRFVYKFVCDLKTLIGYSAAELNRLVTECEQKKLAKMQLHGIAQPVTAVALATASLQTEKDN
In short: as §1

ERG = target: T4, ERG (Homo sapiens, UniProt P11308 1-479); details: protein: recombinant; tags: N-terminal GST; dsDNA, one strand shown
T4 sequence: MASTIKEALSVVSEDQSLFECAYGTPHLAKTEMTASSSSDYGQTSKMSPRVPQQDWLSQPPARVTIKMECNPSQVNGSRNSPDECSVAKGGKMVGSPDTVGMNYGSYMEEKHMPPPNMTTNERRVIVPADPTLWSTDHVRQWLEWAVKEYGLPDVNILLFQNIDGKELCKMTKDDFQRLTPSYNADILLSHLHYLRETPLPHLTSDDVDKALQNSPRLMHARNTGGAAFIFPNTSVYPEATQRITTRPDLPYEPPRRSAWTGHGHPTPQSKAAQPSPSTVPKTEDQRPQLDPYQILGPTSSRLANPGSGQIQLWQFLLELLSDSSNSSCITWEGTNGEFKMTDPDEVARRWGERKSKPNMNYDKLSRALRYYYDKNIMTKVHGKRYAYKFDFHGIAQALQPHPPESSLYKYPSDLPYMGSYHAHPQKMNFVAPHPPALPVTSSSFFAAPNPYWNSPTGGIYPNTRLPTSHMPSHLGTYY
In short: as §1

ELF1 = ELF1 (Homo sapiens, UniProt P32519 1-619); details: protein: recombinant; tags: N-terminal GST; dsDNA, one strand shown
In short: as §1

EHF = target: T5, EHF (Homo sapiens, UniProt Q9NZC4 1-300); details: protein: recombinant; tags: N-terminal GST; dsDNA, one strand shown
T5 sequence: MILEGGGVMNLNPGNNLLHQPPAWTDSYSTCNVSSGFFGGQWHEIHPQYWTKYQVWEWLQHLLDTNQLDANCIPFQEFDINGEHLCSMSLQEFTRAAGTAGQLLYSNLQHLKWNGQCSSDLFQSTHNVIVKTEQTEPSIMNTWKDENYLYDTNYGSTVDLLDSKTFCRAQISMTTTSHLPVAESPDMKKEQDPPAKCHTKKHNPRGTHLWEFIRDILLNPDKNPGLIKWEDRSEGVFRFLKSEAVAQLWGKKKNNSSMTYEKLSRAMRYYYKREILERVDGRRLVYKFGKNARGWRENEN
In short: as §1

SPI1 = SPI1 (Homo sapiens, UniProt P17947 1-270); details: protein: recombinant; tags: N-terminal GST; dsDNA, one strand shown
In short: as §1

SPIB = SPIB (Homo sapiens, UniProt Q01892 1-262); details: protein: recombinant; tags: N-terminal GST; dsDNA, one strand shown
In short: as §1

ELK3 = target: T6, ELK3 (Homo sapiens, UniProt P41970 1-407); details: protein: recombinant; tags: N-terminal GST; dsDNA, one strand shown
T6 sequence: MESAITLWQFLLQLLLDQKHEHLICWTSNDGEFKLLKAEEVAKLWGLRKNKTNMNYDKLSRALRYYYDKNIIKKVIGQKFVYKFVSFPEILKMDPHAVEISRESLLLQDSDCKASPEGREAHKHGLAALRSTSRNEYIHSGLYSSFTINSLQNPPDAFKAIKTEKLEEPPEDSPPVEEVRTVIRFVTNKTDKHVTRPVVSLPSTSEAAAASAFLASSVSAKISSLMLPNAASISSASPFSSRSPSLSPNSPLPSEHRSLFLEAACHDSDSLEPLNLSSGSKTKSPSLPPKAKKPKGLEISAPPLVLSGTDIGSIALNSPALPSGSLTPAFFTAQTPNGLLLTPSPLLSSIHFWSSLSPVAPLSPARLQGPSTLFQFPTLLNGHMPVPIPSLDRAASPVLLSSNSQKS
In short: as §1

FEV = target: T7, FEV (Homo sapiens, UniProt Q99581 1-238); details: protein: recombinant; tags: N-terminal GST; dsDNA, one strand shown
T7 sequence: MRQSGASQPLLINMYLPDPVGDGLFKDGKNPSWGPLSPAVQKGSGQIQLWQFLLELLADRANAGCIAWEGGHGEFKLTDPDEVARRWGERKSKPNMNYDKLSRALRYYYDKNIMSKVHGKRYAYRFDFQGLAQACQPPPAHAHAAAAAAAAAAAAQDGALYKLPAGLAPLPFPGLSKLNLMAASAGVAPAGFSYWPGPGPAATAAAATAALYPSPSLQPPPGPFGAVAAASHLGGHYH
In short: as §1

ETV5 = ETV5 (Homo sapiens, UniProt P41161 1-510); details: protein: recombinant; tags: N-terminal GST; dsDNA, one strand shown
In short: as §1

HSF1 = HSF1 (Homo sapiens, UniProt Q00613 1-529); details: protein: recombinant; tags: N-terminal GST; chain copies: 3; dsDNA, one strand shown
In short: as §1

SPIC = target: T8, SPIC (Homo sapiens, UniProt Q8N5J4 1-248); details: protein: recombinant; tags: N-terminal GST; dsDNA, one strand shown
T8 sequence: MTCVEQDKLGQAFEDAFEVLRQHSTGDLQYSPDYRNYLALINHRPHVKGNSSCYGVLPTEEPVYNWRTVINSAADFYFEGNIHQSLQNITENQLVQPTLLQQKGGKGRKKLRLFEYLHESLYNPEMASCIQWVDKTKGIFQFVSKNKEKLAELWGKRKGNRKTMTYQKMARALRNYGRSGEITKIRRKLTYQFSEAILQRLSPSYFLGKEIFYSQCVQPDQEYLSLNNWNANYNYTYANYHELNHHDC
In short: as §1

ELF4 = ELF4 (Homo sapiens, UniProt Q99607 1-663); details: protein: recombinant; tags: N-terminal GST; dsDNA, one strand shown
In short: as §1

ELK4 = target: T9, ELK4 (Homo sapiens, UniProt P28324-2 1-405); details: protein: recombinant; tags: N-terminal GST; dsDNA, one strand shown
T9 sequence: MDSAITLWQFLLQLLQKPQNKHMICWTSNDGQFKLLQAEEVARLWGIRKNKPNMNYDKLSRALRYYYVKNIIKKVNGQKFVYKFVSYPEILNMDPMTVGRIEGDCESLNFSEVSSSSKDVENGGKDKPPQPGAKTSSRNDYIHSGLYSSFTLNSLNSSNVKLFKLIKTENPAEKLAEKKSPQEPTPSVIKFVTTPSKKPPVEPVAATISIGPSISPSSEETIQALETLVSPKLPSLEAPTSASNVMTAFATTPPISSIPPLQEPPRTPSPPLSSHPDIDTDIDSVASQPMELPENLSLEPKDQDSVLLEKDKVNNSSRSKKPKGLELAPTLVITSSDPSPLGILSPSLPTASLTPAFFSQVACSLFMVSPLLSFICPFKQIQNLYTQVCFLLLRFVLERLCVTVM
In short: as §1

ETV2 = target: T10, ETV2 (Homo sapiens, UniProt O00321 1-342); details: protein: recombinant; tags: N-terminal GST; dsDNA, one strand shown
T10 sequence: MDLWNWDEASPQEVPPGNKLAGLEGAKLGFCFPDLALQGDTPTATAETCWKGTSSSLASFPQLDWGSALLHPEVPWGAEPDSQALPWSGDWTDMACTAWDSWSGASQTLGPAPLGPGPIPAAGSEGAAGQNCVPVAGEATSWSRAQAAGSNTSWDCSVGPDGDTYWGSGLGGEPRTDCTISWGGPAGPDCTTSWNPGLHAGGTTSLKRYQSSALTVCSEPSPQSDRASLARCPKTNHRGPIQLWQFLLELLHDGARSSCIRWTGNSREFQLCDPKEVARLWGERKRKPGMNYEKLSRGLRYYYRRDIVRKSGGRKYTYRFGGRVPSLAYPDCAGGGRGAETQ
In short: as §1

ELF3 = target: T11, ELF3 (Homo sapiens, UniProt P78545 1-371); details: protein: recombinant; tags: N-terminal GST; dsDNA, one strand shown
T11 sequence: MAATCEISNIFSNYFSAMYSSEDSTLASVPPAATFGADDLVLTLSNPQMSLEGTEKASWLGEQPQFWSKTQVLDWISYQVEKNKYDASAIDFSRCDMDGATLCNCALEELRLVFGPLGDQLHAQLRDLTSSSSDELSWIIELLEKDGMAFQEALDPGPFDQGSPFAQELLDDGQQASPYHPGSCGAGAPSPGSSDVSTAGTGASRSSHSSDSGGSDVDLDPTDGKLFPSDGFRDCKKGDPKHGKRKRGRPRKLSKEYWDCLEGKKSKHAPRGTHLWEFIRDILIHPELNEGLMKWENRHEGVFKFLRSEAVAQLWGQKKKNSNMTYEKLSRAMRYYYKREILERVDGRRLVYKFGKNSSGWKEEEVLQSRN
In short: as §1

CRX = CRX (Homo sapiens, UniProt O43186 1-299); details: protein: recombinant; tags: N-terminal GST; dsDNA, one strand shown
In short: as §1

ETV1 = ETV1 (Homo sapiens, UniProt P50549 1-477); details: protein: recombinant; tags: N-terminal GST; dsDNA, one strand shown
In short: as §1

ETV1, sequence (P50549 whole entry): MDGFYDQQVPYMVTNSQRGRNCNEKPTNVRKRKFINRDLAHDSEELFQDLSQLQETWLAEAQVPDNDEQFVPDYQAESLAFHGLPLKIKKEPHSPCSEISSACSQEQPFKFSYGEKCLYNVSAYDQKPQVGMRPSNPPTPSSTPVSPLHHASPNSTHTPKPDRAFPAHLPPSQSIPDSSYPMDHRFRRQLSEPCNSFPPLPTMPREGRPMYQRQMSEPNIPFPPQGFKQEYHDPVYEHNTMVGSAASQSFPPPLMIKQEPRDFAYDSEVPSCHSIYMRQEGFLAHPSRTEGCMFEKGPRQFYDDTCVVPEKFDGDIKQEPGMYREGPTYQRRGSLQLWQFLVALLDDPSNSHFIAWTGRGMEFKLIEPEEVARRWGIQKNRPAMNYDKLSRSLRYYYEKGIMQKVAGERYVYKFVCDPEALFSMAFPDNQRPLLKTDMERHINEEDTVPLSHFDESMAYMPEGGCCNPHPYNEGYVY
CRX, sequence (O43186 whole entry): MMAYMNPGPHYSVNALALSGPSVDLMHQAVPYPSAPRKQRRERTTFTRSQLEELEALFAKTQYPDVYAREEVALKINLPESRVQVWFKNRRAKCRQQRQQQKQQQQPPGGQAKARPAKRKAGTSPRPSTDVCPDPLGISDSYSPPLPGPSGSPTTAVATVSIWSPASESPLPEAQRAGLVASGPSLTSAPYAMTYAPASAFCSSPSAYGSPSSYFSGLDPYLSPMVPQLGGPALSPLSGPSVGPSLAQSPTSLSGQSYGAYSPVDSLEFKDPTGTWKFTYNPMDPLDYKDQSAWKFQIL
ETV5, sequence (P41161 whole entry): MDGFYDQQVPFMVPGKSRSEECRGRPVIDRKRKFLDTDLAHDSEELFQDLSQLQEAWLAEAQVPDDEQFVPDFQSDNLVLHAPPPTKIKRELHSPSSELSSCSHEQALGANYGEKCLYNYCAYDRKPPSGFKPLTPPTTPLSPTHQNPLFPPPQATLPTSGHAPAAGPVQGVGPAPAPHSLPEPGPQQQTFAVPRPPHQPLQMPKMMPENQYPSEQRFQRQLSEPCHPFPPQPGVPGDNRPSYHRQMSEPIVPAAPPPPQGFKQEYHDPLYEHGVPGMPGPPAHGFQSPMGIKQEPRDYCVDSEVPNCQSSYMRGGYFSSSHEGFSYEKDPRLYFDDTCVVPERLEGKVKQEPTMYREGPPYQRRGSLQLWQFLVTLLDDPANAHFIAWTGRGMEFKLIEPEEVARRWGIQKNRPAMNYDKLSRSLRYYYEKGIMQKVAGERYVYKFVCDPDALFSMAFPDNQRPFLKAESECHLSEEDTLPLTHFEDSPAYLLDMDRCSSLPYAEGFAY
ELF4, sequence (Q99607 whole entry): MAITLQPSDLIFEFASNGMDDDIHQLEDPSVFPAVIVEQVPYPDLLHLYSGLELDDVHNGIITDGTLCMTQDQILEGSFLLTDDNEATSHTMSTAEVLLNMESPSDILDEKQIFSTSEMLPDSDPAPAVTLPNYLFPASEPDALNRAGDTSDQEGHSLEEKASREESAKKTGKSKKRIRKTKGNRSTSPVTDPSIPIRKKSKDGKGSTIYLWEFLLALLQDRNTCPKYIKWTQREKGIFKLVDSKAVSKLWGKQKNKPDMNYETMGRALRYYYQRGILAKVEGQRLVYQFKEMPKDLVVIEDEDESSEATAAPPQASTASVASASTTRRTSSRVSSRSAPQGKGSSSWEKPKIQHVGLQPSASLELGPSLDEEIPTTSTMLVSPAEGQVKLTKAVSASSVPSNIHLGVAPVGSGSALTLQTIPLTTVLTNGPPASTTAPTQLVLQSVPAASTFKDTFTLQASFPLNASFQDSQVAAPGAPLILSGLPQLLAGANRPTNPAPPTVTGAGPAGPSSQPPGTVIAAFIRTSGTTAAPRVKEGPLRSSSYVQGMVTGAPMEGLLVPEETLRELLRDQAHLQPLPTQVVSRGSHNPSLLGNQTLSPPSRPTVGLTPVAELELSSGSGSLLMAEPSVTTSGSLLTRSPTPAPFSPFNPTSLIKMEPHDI
SPIB, sequence (Q01892 whole entry): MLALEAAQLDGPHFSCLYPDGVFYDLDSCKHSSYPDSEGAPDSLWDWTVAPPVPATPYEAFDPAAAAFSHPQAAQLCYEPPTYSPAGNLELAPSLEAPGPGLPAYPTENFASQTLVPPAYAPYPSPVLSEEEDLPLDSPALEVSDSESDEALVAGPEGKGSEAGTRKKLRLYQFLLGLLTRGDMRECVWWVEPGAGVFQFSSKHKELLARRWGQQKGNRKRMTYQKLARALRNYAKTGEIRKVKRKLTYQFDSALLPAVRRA
ELF1, sequence (P32519 whole entry): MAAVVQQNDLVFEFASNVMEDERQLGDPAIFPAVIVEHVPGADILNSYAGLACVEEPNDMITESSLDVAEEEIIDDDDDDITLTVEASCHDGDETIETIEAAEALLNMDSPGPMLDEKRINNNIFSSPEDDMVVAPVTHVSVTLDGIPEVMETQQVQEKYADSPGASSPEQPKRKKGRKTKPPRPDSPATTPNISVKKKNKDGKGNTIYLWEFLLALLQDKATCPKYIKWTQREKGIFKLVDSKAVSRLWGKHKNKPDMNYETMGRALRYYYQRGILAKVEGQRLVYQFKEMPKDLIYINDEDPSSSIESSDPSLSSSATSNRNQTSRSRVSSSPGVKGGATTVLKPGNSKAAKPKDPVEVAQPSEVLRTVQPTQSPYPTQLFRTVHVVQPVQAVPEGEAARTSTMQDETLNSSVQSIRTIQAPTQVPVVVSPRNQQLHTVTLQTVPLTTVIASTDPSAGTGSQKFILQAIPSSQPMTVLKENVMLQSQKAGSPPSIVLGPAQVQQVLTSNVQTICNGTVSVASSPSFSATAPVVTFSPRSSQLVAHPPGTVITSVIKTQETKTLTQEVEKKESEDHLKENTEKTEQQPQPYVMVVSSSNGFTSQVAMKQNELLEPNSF
HSF1, sequence (Q00613 whole entry): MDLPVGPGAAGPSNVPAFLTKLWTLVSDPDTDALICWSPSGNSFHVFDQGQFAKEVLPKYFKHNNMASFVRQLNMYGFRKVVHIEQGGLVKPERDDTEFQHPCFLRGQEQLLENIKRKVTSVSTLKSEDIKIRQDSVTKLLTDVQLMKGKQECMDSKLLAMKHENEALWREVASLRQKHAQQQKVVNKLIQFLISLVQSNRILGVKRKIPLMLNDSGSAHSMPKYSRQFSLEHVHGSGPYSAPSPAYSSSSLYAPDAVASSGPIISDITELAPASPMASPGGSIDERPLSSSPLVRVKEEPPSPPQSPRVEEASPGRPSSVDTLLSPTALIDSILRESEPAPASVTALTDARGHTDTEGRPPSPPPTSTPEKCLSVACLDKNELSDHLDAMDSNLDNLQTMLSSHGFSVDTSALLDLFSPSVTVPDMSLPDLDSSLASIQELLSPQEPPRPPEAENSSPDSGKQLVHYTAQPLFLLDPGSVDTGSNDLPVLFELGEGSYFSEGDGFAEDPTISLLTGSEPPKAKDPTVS

With ATTCGA the binding signal (FLI1) was 1.3 fold enrichment (6-mer frequency, TF over GST control), the binding signal (ELK1) was 1.22 fold enrichment (6-mer frequency, TF over GST control) and the binding signal (GABPA) was 1.37 fold enrichment (6-mer frequency, TF over GST control). For the same sequence, the binding signal (ERG) was 1.33 fold enrichment (6-mer frequency, TF over GST control), the binding signal (ELF1) was 1.41 fold enrichment (6-mer frequency, TF over GST control) and the binding signal (EHF) was 1.29 fold enrichment (6-mer frequency, TF over GST control). For the same sequence, the binding signal (SPI1) was 1.32 fold enrichment (6-mer frequency, TF over GST control), the binding signal (SPIB) was 1.38 fold enrichment (6-mer frequency, TF over GST control) and the binding signal (ELK3) was 1.25 fold enrichment (6-mer frequency, TF over GST control). The binding signal (FEV) was 1.27 fold enrichment (6-mer frequency, TF over GST control), the binding signal (ETV5) was 1.28 fold enrichment (6-mer frequency, TF over GST control) and the binding signal (HSF1) was 2.51 fold enrichment (6-mer frequency, TF over GST control). For the same sequence, the binding signal (SPIC) was 1.41 fold enrichment (6-mer frequency, TF over GST control), the binding signal (ELF4) was 1.38 fold enrichment (6-mer frequency, TF over GST control) and the binding signal (ELK4) was 1.2 fold enrichment (6-mer frequency, TF over GST control). The binding signal (ETV2) was 1.37 fold enrichment (6-mer frequency, TF over GST control), the binding signal (ELF3) was 1.55 fold enrichment (6-mer frequency, TF over GST control) and the binding signal (CRX) was 1.63 fold enrichment (6-mer frequency, TF over GST control). For the same sequence, the binding signal (ETV1) was 1.3 fold enrichment (6-mer frequency, TF over GST control).

Source: PMC7862700, “An all-to-all approach to the identification of sequence-specific readers for epigenetic DNA modifications on cytosine”
